Screens as filed in PubChem BioAssay.
This is a sample that favours compounds with a hit; in the whole collection about 7.4% have one here.
ELG1 genotoxic = induces genotoxicity in HEK293T cells with luciferase-tagged ELG1. HEK293T ELG1-luciferase reporter, luminescence, 16 h. AID 504466. hit rate 1.3% among 330,000. Potency, µM (series often up to 46 µM), without a hit: at the highest dose activity change, positive = activation, most hits filed as activators; also: % of control where 0% means no effect; nearly all actives have a fitted effect of over 60% in size
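Genotoxic stress is detected as increased luminescence from luciferase-tagged ELG1 in HEK293T cells, measured with ONE-Glo after a 16 hr treatment at 37 °C.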
NPC1 prom act = NPC1 promoter activation | AID 485313 | Huh7 NPC1 promoter luciferase reporter, 24 h | hit rate 2.4% among 320,000 | Potency, µM (top dose mostly 9.22 µM), inactives show at the top dose activation, hits mostly activators; also: % of control where 0% means no effect; nearly all actives have a fitted effect of over 60% in size
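Huh7 reporter cells (NPC1 promoter driving luciferase) are dosed with compound for 24 h at 37 °C, 5% CO2; luciferase detection reagent is then added and luminescence measured after 10 min at ambient temperature.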
SMN2 splice enh = increases expression of the SMN2 splice variant. HEK293 SMN2-luciferase splicing reporter, luminescence, 30-36 h. Potency, µM (series often up to 46.1 µM), for inactives: at the highest dose activity change, positive = activation, usual class: activators. hit rate 2.8% among 210,000. AID 1458; also: % of control where 0% means no effect; nearly all actives have a fitted effect of over 55% in size
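qHTS luciferase splicing reporter: luminescence rises when SMN2 exon 7 is included in transfected HEK293 cells. Compound exposure lasted 30-36 h at 37C, with 4.5 mM final sodium butyrate as control, followed by a ONE-Glo read.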
FLuc modulator = inhibits or activates purified firefly luciferase, miR-21 counter-screen; P08659; purified FLuc, Km substrates, luminescence inhibition; Potency, µM (series often up to 57.5 µM), without a hit: at the highest dose activity change, negative = inhibition, hits mostly inhibitors; hit rate 6.9% among 360,000; AID 588342;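 also: plate controls were vehicle for no effect and reference inhibitor for full effect; nearly all actives have a fitted effect of over 55% in size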
Target sequence (P08659 whole entry, looked up): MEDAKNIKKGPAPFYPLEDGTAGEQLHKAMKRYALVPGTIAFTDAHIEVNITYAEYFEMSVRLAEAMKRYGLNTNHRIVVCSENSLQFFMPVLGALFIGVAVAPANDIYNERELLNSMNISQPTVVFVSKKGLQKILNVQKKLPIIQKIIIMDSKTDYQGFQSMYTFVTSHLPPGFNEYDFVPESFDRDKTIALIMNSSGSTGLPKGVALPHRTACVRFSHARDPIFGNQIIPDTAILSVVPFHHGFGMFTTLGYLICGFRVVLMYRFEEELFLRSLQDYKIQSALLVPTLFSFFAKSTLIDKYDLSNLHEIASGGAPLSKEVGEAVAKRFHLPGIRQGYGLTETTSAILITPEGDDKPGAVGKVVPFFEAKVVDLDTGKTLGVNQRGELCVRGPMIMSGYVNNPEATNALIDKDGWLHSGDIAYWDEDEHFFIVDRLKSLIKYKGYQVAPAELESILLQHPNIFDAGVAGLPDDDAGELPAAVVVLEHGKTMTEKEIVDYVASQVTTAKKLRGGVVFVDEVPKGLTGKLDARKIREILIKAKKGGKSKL
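Biochemical qHTS of compounds, final roughly 60 µM downward over six points, against 10 nM purified firefly luciferase using Km concentrations of substrates (10 uM D-luciferin, 10 uM ATP) in Tris acetate pH 7.5 buffer; luminescence output.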
Rab9 prom act = activators of Rab9 promoter. Huh7 Rab9 promoter-luciferase reporter, luminescence, 24 h. Potency, µM (series often up to 9.22 µM), for the others: top-dose activation, negative = inhibition, hits mostly activators. hit rate 2.8% among 320,000. AID 485297; also: % of control where 0% means no effect; nearly all actives have a fitted effect of over 60% in size
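Huh7 reporter line, Rab9 promoter upstream of luciferase. Compound exposure 24 h at 37 °C in reduced-serum medium with 10% FBS. Read-out: luminescence.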
Numbers without * were called inactive; u = inconclusive; x = no result given; [ ] = dose if it differs, or a comment. Calls follow the shape of the dose curve; as a rule, active = well fitted curve in the direction sought with a large enough effect; inconclusive = small, poorly fitted or top-dose-only effect, or another doubt; inactive = no such curve, though single readings can be large; an effect the other way counts as inactive or inconclusive. Potency is read from the fitted curve at half-maximal effect.

SMILES	ELG1 genotoxic	NPC1 prom act	SMN2 splice enh	FLuc modulator	Rab9 prom act
CCOC(=O)N1CCN(Cc2nc3cc(NC(=O)c4ccc([N+](=O)[O-])cc4)ccc3n2C(C)C)CC1	x	x	x	-0.7%	x
CN(C(=O)C1CCCN1S(=O)(=O)c1ccc(Cl)cc1)c1ccccc1 (configuration not stated)	0.1%	-7.1%	x	-1.7%	-3.5%
Cc1ccc(CCNC(=O)CCCn2c(=O)c3cccn3c3ccc(F)cc32)cc1	x	x	x	-5.1%	x
Cc1cc(-c2n[nH]c(=S)n2/N=C/C=C/c2ccccc2)n[nH]1	1.4%	-5.5%	-10.0%	-18.6%	-2.5%
C/C(=C\C(=O)Nc1cc(C)on1)c1ccccc1	14.2%	28.7%	u	12µM*	26.6%
Cc1cccc(CSc2nc(-c3cccs3)ccc2C#N)c1	x	x	1.4%	-1.5%	x
CCOc1ccc(C(=O)C(C)OC(=O)C2CCN(c3ccc(C(F)(F)F)cn3)CC2)cc1 (configuration not stated)	18.3µM*	-1.0%	x	-1.4%	-0.8%
Cc1cccnc1NC(N)=S	0.7%	0.6%	12.8%	-4.9%	1.3%
CC(C)CCSc1nc2ccccc2[nH]1	u	3.55µM*	14.1µM*	10.7µM*	3.55µM*
CN(C)c1ccc(/C=N/NC(=O)c2ccnn2C)cc1	u	2.51µM*	x	5.36µM*	0.501µM*
CCOC(=O)Cc1csc(N/N=C/c2ccccc2)n1	8.7%	29.1%	2.5%	15.1µM*	19.8%
Cc1cc(C)cc(-n2ccnc2SCC(=O)Nc2nccs2)c1	-1.0%	-8.2%	6.8%	0.6%	0.9%
Cc1ccc(Cn2c(C)c(CNC(C)c3ccccc3)c(C(=O)O)c2C)cc1 (configuration not stated)	x	x	2.1%	-7.6%	x
Cc1cc(NC(=O)c2ccc(Cl)cc2Cl)no1	u	1.41µM*	x	8.49µM*	2.82µM*
Cc1cccc(NC(=O)c2cn(-c3ccccc3)nc2-c2ccccc2)c1C	x	x	x	-7.8%	x
N#C/C(=C/c1ccc(N2CCCCCC2)o1)c1ccc(Cl)cc1	u	26.3%	0.8%	9.53µM*	3.98µM*
O=C(NC1CCN(C(=O)Nc2ccccc2Cl)CC1)c1ccccc1	-0.7%	0.2%	-13.3%	3.1%	-7.6%
Cc1c2cnn(-c3ccccc3)c(=O)c2c(C)n1C(C)C(=O)NCc1cccc(Br)c1 (configuration not stated)	x	x	-30.5%	-7.5%	x
CC(C)c1cc(C(=O)N/N=C/c2ccco2)n[nH]1	u	u	15.8µM*	16.9µM*	u
N/C(=N\OC(=O)c1ccc(=O)n(Cc2ccc(Cl)cc2)c1)c1ccccn1	0.0%	-8.7%	-12.5%	-12.0%	-0.9%
Cc1cccc(/C(N)=N/OC(=O)N2CCOCC2)c1	8.2%	29.1%	-85.4%	16.9µM*	26.2%
COc1cc2c(cc1NCc1ccc3c(c1)OCO3)oc1ccccc12	14.7%	25.7%	22.4µM*	u	-2.3%
COc1ccc(OC)c(-c2csc(NC(=O)Cc3cccs3)n2)c1	0.4%	-3.7%	-21.9%	13.5µM*	-2.7%
O=C(Nc1nc2ccccc2n1CCN1CCOCC1)c1cccc([N+](=O)[O-])c1	x	2.0%[46.1 µM]	x	x	-2.0%[46.1 µM]
CN(C)c1ccc(S(=O)(=O)N2CCCCC2)cc1NC(=O)CCNC(=O)c1ccco1	0.0%	0.6%	x	1.9%	1.6%
SMILES	ELG1 genotoxic	NPC1 prom act	SMN2 splice enh	FLuc modulator	Rab9 prom act
C=CCNc1nc(-c2cccs2)c(CC(=O)O)s1	-0.8%	1.7%	x	-0.7%	-0.2%
O=C(NCc1ccc(Cl)cc1)c1cnn2ccccc12	u	3.98µM*	u	13.5µM*	2.51µM*
O=C(O)COc1ccccc1/C=N/NC(=O)CSc1nnc(SCc2cccc3ccccc23)s1	0.5%	1.9%	x	19µM*	-3.9%
CC1CCCC(C)N1C(=O)c1cc(-c2ccc3c(c2)OCO3)on1 (configuration not stated)	-1.5%	2µM*	x	10.7µM*	2µM*
Cc1ccc(NC(=O)CSc2ncc(S(=O)(=O)c3ccc(C(C)C)cc3)c(=O)[nH]2)cc1C	x	x	-2.6%	u	x
CCOc1ccc(NC(=O)c2cc(C)nc3c2c(C)nn3-c2cccc(F)c2)cc1	x	x	x	-1.8%	x
O=C(O)C1CCC(=O)N1C(=O)OCc1ccccc1 (configuration not stated)	2.8%	-2.2%	x	3.3%	4.5%
COc1ccc(-c2nn(C)c3sc(C(=O)N4CCN(c5cccc(C)c5C)CC4)cc23)cc1OC	x	x	-6.3%	-2.8%	x
COC(=O)c1ccccc1NC(=O)COC(=O)c1ccccc1N=Nc1ccc(N(C)C)cc1	0.9%	2.0%	u	12µM*	17.0%
Cc1oc2cc3c(C(=O)N4CCCCC4)c(C)oc3cc2c1C(=O)N1CCCCC1	u	18.1%	-36.2%	10.7µM*	u
C=CCC(O)(/C=C/c1ccccc1)c1ccccc1 (configuration not stated)	x	x	12.8%	x	x
CCCCCC(=O)NNC1=NCC(Cc2cccc(Cl)c2)S1 (configuration not stated)	-3.2%	-8.6%	-18.4%	-3.5%	-7.1%
Cc1ccc(-c2cc(C(=O)Nc3ccccn3)c3ccccc3n2)o1	-12.5%	-0.9%	2.9%	10.7µM*	2.6%
Cc1ccc(/C=C/C(=O)Nc2ccccc2C(N)=O)o1	x	x	11.2µM*	9.53µM*	x
O=C(O)COc1ccccc1/C=N/NC(=O)c1ccc(F)cc1	1.3%	-8.5%	-5.7%	9.53µM*	9.7%
Oc1ccc2ccccc2c1/C=N/Nc1nnc(-c2ncc[nH]2)c2ccccc12	17.3%	-17.8%	-115.6%	3.38µM*	-29.6%
CCOC(=O)N1CCc2c(sc(NC(=O)C3=COCCO3)c2C(N)=O)C1	1.5%	-3.4%	x	10.7µM*	9.3%
Cn1c(SCC(=O)Nc2ccc(N3CCOCC3)cc2)nnc1-c1ccccc1	7.6%	1.6%	41.0%	16.9µM*	4.2%
COc1ccc(/C=N/Nc2ccccc2C(=O)O)cc1Cn1cc([N+](=O)[O-])cn1	11.8%	26.7%	x	19µM*	21.8%
CC(C)c1ccc(C(CC(=O)O)NC(=O)c2cccs2)cc1 (configuration not stated)	1.1%	-2.6%	9.8%	-7.4%	-1.3%
O=C(Nc1ncccn1)c1ccc(C(F)(F)F)cc1	2.6%	0.0%	-1.1%	19µM*	-5.5%
CCc1ccc(NC(=O)Cn2c(=O)c(-c3ccccc3NC(C)=O)nc3ccccc32)cc1	x	x	x	-5.9%	x
Cc1[nH]n(-c2cccc(Cl)c2)c(=O)c1C=NCc1ccco1	9.2µM*	2µM*	12.6µM*	1.51µM*	1.12µM*
COc1cccc(NC(=O)C(=O)c2cn(CC(=O)N3CCCC3)c3ccccc23)c1	-4.4%	14.6%	x	5.36µM*	18.4%
O=C(O)CC/C(=C\c1ccc(Cl)c([N+](=O)[O-])c1)c1nc2ccccc2s1	-4.2%	-4.8%	-0.4%	7.5%	-10.6%
Cc1ccccc1CSc1nc2cccnc2n1Cc1ccc(C(=O)NCCc2cccs2)cc1	x	x	x	5.36µM*	x
COc1cc(OC)cc(C(=O)Nc2cccc(-c3cn4ccsc4n3)c2)c1	x	x	x	6.01µM*	x
COc1cccc(C(=O)Nc2ccccc2-c2nc3ccccc3s2)c1	x	x	9.2%	-0.6%	x
